Assay outcomes deposited in PubChem BioAssay by several laboratories.
Compounds with a hit are over-represented: about 22% of the library has one in this group of screens.
CYP2C19 inhib = blocks human cytochrome P450 2C19; inhibition, % at 5 µM; P33261; hit rate 21% among 96,000; CYP2C19 Supersomes, luciferin-H EGE luminescence, 30 min;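 active = CYP2C19 inhibition above a set limit at 5 µM in the primary screen, cut at about 50% in these data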;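 note: plate controls were negative control wells for no effect and 2.5 mM tranylcypromine positive control for full effect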
Target sequence (P33261 whole entry, looked up): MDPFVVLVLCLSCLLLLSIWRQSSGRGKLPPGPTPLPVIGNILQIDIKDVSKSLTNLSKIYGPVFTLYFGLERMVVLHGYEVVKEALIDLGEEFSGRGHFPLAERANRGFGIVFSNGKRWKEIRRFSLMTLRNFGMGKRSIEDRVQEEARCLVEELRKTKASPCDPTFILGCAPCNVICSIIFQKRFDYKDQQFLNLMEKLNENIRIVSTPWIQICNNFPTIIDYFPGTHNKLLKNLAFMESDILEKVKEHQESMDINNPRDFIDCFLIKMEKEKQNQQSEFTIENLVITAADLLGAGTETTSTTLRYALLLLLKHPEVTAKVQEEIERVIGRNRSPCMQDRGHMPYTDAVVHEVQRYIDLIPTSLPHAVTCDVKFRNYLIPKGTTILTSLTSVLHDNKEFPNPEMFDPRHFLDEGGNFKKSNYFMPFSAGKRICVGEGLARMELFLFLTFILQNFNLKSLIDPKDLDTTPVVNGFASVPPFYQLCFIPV
CYP2C9 inhib = human CYP2C9 inhibition. inhibition, % at 5 µM. hit rate 20% among 96,000. CYP2C9 Supersomes, luciferin-H conversion, luminescence;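 active = blocking of liver enzyme CYP2C9 beyond about 50% at 5 µM, limit read from the data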
CYP2C9 act = CYP2C9 (human) activation; activation factor at 5 µM; recombinant CYP2C9, luciferin-H conversion, luminescence; active compounds read high; factor 1 = untreated enzyme, 0 = blocked; P11712; AID 1024; hit rate 1.4% among 96,000;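 active = activation factor of 2 or more for CYP2C9 at a 5 µM dose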;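 note: 0 = sulfaphenazole-blocked wells and 1 = vehicle-only wells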
CYP2C19 act = increases human CYP2C19 enzyme activity. recombinant CYP2C19, luciferin-H EGE luminescence; active compounds read high; 0 = fully inhibited enzyme, 1 = untreated enzyme. activation factor at 5 µM. 96,000 tested, under 10 active;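 active = activation factor of at least 2 at 5 µM in the primary screen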;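 note: 0 = wells with 2.5 mM tranylcypromine and 1 = vehicle-only wells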
Measles CPE = protection of cells from measles virus; protection (pct of control), % at 4 µM; hit rate 1.5% among 140,000; Measles virus-infected cells, CPE protection, absorbance; in the data active = protection mostly above about 24%, no sharp cut-off; inactive = mostly below about 26%
The depositor's hits bear a star; nt = no result shown; ! = not confirmed by another sample.

SMILES	CYP2C19 inhib	CYP2C9 inhib	CYP2C9 act	CYP2C19 act	Measles CPE
O=S(=O)(c1cccs1)N1CCN(CC(O)COc2cc(Cl)ccc2Cl)CC1 (stereo not drawn)	46	35	0.7	0.5	7
Cn1c(SCc2cnc(-c3ccccc3)s2)nnc1C1COc2ccccc2O1 (stereo not drawn)	90*	49	0.5	0.1	10
c1csc(-c2nn3c(-c4ccncc4)nnc3s2)c1	36	32	0.7	0.6	nt
O=C(Nc1cccc(-c2cn3cccnc3n2)c1)c1ccco1	6	23	0.8	0.9	5
COc1cc(C(=O)Nc2ccc(N3CCOCC3)cc2)ccc1OCc1c(C)noc1C	nt	nt	nt	nt	2
O=C1COc2ccc(C(=O)CSc3nnc(-c4cccs4)n3Cc3ccccc3)cc2N1	52*	63*	0.4	0.5	8
Cc1nn(C)c(C)c1S(=O)(=O)N(CC(=O)Nc1nccs1)c1ccc(C(C)C)cc1	nt	nt	nt	nt	3
COc1ccc(C2=C(CN(C)C)C(c3ccccc3)c3ccccc3O2)cc1 (stereo not drawn)	68*!	77*!	0.2	0.3	3
OC(CN1CCN(c2ccccc2)CC1)c1ccc2c(c1)CCN2 (stereo not drawn)	10	-15	1.1	0.9	21
COc1ccc(S(=O)(=O)n2ccnc2)c2cccnc12	56*	53*	0.5	0.4	2
O=C(CNC(=O)c1ccc(-c2ccccc2)cc1)OCc1c(Cl)cccc1Cl	nt	nt	nt	nt	-2
Cc1cccn2c(=O)c3cc(C#N)c(=O)n(CC4CCCO4)c3nc12 (stereo not drawn)	24	15	0.8	0.8	14
CCCCOC(=O)N/N=C/C=C/c1ccccc1	nt	nt	nt	nt	6
O=C(CNC(=O)c1ccc(Cl)cc1Cl)NCCCn1ccnc1	69*	51*	0.5	0.3	17
COc1ccc(Cl)cc1NC(=O)Cn1cccc1	36	-178	2.8*	0.6	34*
O=C(c1ccco1)N1CCN(S(=O)(=O)c2ccc(F)cc2)CC1	53*	14	0.9	0.5	5
CC(NCc1cccn1C)c1ccccc1 (stereo not drawn)	33	-27	1.3	0.7	9
COC(=O)c1ccc(C)c(NC(=O)CN(c2ccc3c(c2)OCO3)S(C)(=O)=O)c1	70*	69*	0.3	0.3	20
CN(C)S(=O)(=O)c1ccc(C(=O)OCC(=O)c2ccc(OC(F)F)cc2OC(F)F)cc1	86*	48	0.5	0.1	19
O=C(CCc1ccccc1)N1CCCN(C(=O)CCc2ccccc2)CC1	nt	nt	nt	nt	26
Cc1cc(C(=O)OCC(=O)N2CCCC2)c2ccccc2n1	28	23	0.8	0.7	59
CC(NC(=O)/C=C/c1cnc2ccccc2n1)C12CC3CC(CC(C3)C1)C2 (stereo not drawn)	nt	nt	nt	nt	7
CCN1C(=O)/C(=C2\SC(=S)N(CCCOC)C2=O)c2ccccc21	3	52*	0.5	1	25
O=C(c1cc2nc(-c3ccco3)cc(C(F)(F)F)n2n1)N1CCN(c2ccccn2)CC1	30	27	0.7	0.7	31
O=C(COC(=O)c1cccs1)Nc1nc(-c2ccccc2)cs1	nt	nt	nt	nt	17
SMILES	CYP2C19 inhib	CYP2C9 inhib	CYP2C9 act	CYP2C19 act	Measles CPE
Cc1ccc(-c2noc(CCC(=O)NCC3CCCO3)n2)cc1 (stereo not drawn)	-2	-3	1	1	8
Cc1ccnc(SCC(=O)N2CCN(c3cccc(Cl)c3)CC2)n1	99*	30	0.7	0	4
CCCCNC(=O)c1ccc2c(OCC)n(CCCC)nc2c1	13	2	1	0.9	4
O=c1c2c3c(sc2ncn1Cc1ccc(F)cc1)CCC3	81*	78*	0.2	0.2	0
CC1(C)Oc2ccc3ccc(=O)oc3c2/C(=C/NCCN/C=C2\C(=O)C(C)(C)Oc3ccc4ccc(=O)oc4c32)C1=O	20	1	1	0.8	4
CC(C)(C)C(=O)NCCCc1nc2ccccc2n1CCCOc1ccc(Cl)cc1	42	84*	0.2	0.6	4
Cn1cc([N+](=O)[O-])c(C(=O)NCc2cc3cc(Cl)ccc3[nH]2)n1	nt	nt	nt	nt	9
O=C(CNC(=O)Cc1ccccc1)NCC(=O)OCc1ccc(C(=O)c2ccccc2)cc1	2	21	0.8	1	57
O=C(O)c1ccc(CN(c2ccccn2)S(=O)(=O)c2ccccc2)cc1	0	-5	1	1	14
CCOC(=O)C1=C(Nc2ccccc2)CC(C)(O)C(C(=O)OCC)C1c1ccc(Cl)cc1 (stereo not drawn)	nt	nt	nt	nt	2
CCCCNC(=O)CSc1nc2ccccc2c(=O)n1Cc1ccc2c(c1)OCO2	84*	44	0.6	0.2	28
CCOC(=O)N1CCN(CCC(=O)Nc2ccc(Br)cc2)CC1	92*	95*	0.1	0.1	23
COc1ccc(/C=N/NC(=O)c2nn(-c3ccc(C)c(C)c3)c(=O)c3ccccc23)cc1	15	64*	0.4	0.9	6
CCc1c(C)c(C#N)c2nc3ccccc3n2c1NCc1ccco1	42	71*	0.3	0.6	7
CCOC(=O)CCc1c(C)nc(SCCCn2c(=O)[nH]c3ccccc32)c(C#N)c1C	46	64*	0.4	0.5	7
COc1ccc(-c2noc(C3CCCN(S(=O)(=O)c4ccc(C)c(Cl)c4)C3)n2)cc1OC (stereo not drawn)	68*	57*	0.4	0.3	9
COc1ccc(CC(=O)N2CCN=C2SC)cc1	41	4	1	0.6	14
CCN(CC)C(=O)CSc1nnc(-c2ccccn2)n1-c1ccc(C)c(C)c1	-5	-1	1	1.1	9
CC(=O)c1cc2c(cc1NS(=O)(=O)c1ccc(C)cc1)OCO2	63*	-12	1.1	0.4	2
COc1cccc(CNC(=O)CN(C)S(=O)(=O)c2cnc[nH]2)c1	99*	79*	0.2	0	nt
COC(=O)c1cc(Br)c(=O)n(CCN2CCCC2)c1	7	4	1	0.9	3
CC(=O)Oc1ccc2c(c1)C(=O)c1ccccc1CO2	68*	32	0.7	0.3	8
O=S(=O)(c1ccc2c(c1)OCCO2)N1CCC(c2nc3ccccc3[nH]2)CC1	63*	-57	1.6	0.4	4
c1ccc(N2CCN(c3ncccn3)CC2)cc1	29	26	0.7	0.7	3
O=C1c2ccccc2C(=O)C1c1ccnc2ccccc12	nt	nt	nt	nt	1
SMILES	CYP2C19 inhib	CYP2C9 inhib	CYP2C9 act	CYP2C19 act	Measles CPE
CCOC(=O)C(C)n1cnc2c(oc3ccccc32)c1=O (stereo not drawn)	8	18	0.8	0.9	19
COc1ccc(CCNC(=O)c2c(O)c3cccc4c3n(c2=O)CC4)cc1OC	55*	72*	0.3	0.4	nt
Cc1ccc2c(c1)nnn2C1CCN(S(=O)(=O)c2ccc(C(=O)N3CC(C)CC(C)C3)cc2)CC1 (stereo not drawn)	98*	88*	0.1	0	6
Clc1cccc(CSc2nnc(-c3ccccn3)n2Cc2ccco2)c1	50*	85*	0.2	0.5	5
COc1cc(OC)cc(C(=O)NCC(=O)N2CCCCC2)c1	1	-24	1.2	1	3
CCOC(=O)c1sc2nc(-c3ccccc3)ccc2c1N	nt	nt	nt	nt	17
Cc1ccc2c(c1)N(Cc1ccc3c(c1)OCO3)C(=O)C(C)O2 (stereo not drawn)	61*	33	0.7	0.4	4
COc1ccc(CCNS(=O)(=O)c2ccc3c(c2)CCN3C(=O)CCC(=O)O)cc1OC	-1	-4	1	1	3
COC(=O)C1=C(C)NC(=O)NC1c1cn(-c2ccccc2)nc1-c1cccs1 (stereo not drawn)	20	17	0.8	0.8	3
